# Hits are enriched below; roughly 12% of the tested compounds scored in any of these assays.
# RORgamma inh – blocks mouse ROR gamma transcriptional activity | Potency, µM (series often up to 53.6 µM), for the others: at the top dose activity change, negative = inhibition, hits mostly inhibitors | 310,000 compounds, 5.4% hits | Drosophila S2 Gal4-RORgamma UAS-luciferase reporter, 20 h | P51450; further: nearly all actives have a fitted effect of over 60% in size
#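 Drosophila Schneider cells stably carrying a metallothionein-driven Gal4 DBD–ROR gamma fusion and a UAS-Photinus luciferase reporter were exposed to compound for 1 hr, then induced with copper sulfate (700 uM final) for 20 hr at ambient temperature before luminescence reading.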
# ALDH1A1 inh – blocks purified human ALDH1A1 activity. P00352. 220,000 compounds, 7.3% hits. Potency, µM (highest dose often 75.3 µM), for inactives: at the top dose activity, negative = inhibition, actives largely listed as inhibitors. AID 1030. Purified ALDH1A1, NADH fluorescence, propionaldehyde substrate; active means well fitted inhibition curve with a large enough effect, not every such curve was filed as active; inconclusive means small, poorly fitted or top-dose-only effect, or another doubt; inactive means no such curve, though single readings can be large or run the other way;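 further: plate controls were no enzyme wells and a reference inhibitor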
# Gal4-VP16 FLuc – inhibits Gal4-VP16 luciferase reporter, ROR gamma counter-screen. Drosophila S2 Gal4-VP16 UAS-luciferase, luminescence, 20 h. Potency, µM (doses to about 53.6 µM), without a hit: at the highest dose activity, negative = inhibition, hits mostly inhibitors. 310,000 compounds, 3.5% hits;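 further: Gal4-VP16 expression switched on by copper sulfate through the metallothionein promoter; nearly all actives have a fitted effect of over 50% in size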
# PLK1 PBD inh – inhibitors of human PLK1 polo-box domain binding; Potency, µM, for inactives: max response, negative = inhibition, most hits filed as inhibitors; Plk1 PBD binding of FITC phosphopeptide, fluorescence polarization; 360,000 compounds, 2.8% hits; P53350; further: series mostly up to about 57 µM; nearly all actives have a fitted effect of over 65% in size
# Target sequence (P53350 whole entry, looked up, the tested form may be a part): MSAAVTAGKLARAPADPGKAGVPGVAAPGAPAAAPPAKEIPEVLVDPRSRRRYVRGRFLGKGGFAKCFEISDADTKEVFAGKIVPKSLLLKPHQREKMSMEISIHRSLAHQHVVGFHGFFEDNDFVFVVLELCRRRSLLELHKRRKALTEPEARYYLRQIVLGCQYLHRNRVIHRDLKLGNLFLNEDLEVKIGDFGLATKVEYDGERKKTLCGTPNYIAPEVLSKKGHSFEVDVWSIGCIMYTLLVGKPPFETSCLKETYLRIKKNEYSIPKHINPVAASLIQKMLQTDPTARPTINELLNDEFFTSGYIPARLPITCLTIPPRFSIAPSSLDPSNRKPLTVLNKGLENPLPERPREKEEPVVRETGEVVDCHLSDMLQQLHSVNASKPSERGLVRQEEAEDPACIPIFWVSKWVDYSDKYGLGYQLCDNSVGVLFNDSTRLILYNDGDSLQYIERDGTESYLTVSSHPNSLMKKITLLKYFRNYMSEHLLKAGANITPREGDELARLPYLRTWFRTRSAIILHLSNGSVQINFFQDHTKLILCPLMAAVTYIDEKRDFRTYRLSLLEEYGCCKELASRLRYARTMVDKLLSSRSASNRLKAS
# Sfp PPTase inh – Sfp phosphopantetheinyl transferase inhibition; Biochemical Sfp PPTase activity, qHTS; AID 1490; 310,000 compounds, 3.5% hits; Q9F4F7; Potency, µM, inactives show largest response in the series, negative = inhibition, usual class: inhibitors;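 further: the enzyme is Sfp with the accession as filed and its product quenches rhodamine fluorescence; 0% = enzyme reaction without inhibitor and -100% = no enzyme wells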
#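 Step 1, compound plus 15 nM Sfp-PPTase, 15 min, room temperature. Step 2, add rhodamine-CoA (5 uM) and BHQ-2-YbbR (12.5 uM). Step 3, read 525/598 nm fluorescence at 0 and 30 min.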
# Starred values were filed as active, the others as inactive; ? = inconclusive; · = not tested or not shown; [ ] = another dose, or the depositor's remark. Unless noted, the call rests on the fitted dose curve; in most records, active means well fitted curve in the direction sought with a large enough effect; inconclusive means small, poorly fitted or top-dose-only effect, or another doubt; inactive means no such curve, though single readings can be large; an effect the other way counts as inactive or inconclusive. Unless noted, on the % scale 0 is the no-effect control and ±100 the full control effect; potency means the concentration at half of the fitted maximal effect.
SMILES,RORgamma inh,ALDH1A1 inh,Gal4-VP16 FLuc,PLK1 PBD inh,Sfp PPTase inh
Cc1nc2ccc(Cl)cc2c(-c2ccccc2Cl)c1CC(=O)O,12%,3%,-19%,-6%,17%
C=CCc1c(C)nc(SC)nc1Nc1ccc(C)cc1,10µM*,4%,3%,-5%,-1%
C/C(=N\Nc1ccc([N+](=O)[O-])cc1)c1ccc(N)cc1,26%,?,3%,3%,?
Cc1c(Nc2cc(Cl)c3nonc3c2[N+](=O)[O-])c(=O)n(-c2ccccc2)n1C,4µM*,-1%,4µM*,1.2µM*,?
COc1ccc2[nH]c3c(=O)n(Cc4ccc(C(=O)N5CCC(C(N)=O)CC5)cc4)c(=S)[nH]c3c2c1,0%,?,-8%,21µM*,22µM*
O=C(Nc1nnc(-c2ccc(Cl)cc2)o1)c1cccc(N2C(=O)CCC2=O)c1,3.2µM*,4%,2.2µM*,-13%,19%
OCC1(Cc2cccc(C(F)(F)F)c2)CCN(Cc2cc3ccccc3o2)CC1,-19%,8%,-17%,2%,27%
COC(=O)c1sc(N)c(C(=O)OC)c1COC(=O)C12CC3CC(CC(O)(C3)C1)C2,-1%,·,-6%,0%,17%
COc1ccccc1C1=NNC(=Nc2cccc(S(=O)(=O)N(C)C)c2)SC1,-17%,35µM*,2%,-19%,-93%
COc1ccc(NC(=O)CSc2nc3[nH]ncc3c(=O)n2-c2ccccc2C)cc1OC,14%,28µM*,3%,6%,6%
CCCCCCCCOc1c(OC)cc(/C=C/C(=O)N2CCN(c3ccc(C)c(C)c3)CC2)cc1OC,8%,·,0%,·,-5%
COc1ccc(C2=Nn3c(nnc3-c3ccc(OC)cc3OC)SC2)cc1,?,·,-9%,·,-16%
O=C(NC(=S)N1CCN(c2nc(-c3ccccc3)cs2)CC1)c1cncc(Br)c1,0.22µM*,?,0.22µM*,?,18%
COC(=O)C1=C(C)Nc2nnnn2C1c1ccccc1Cl (stereo not given),-11%,2.5µM*,1%,3%,6%
Cc1cccc(NC(=O)c2cccc(S(=O)(=O)N(C)C3CCCCC3)c2)n1,·,·,·,-1%,·
CCNC(=S)Nc1scc(-c2ccccc2)c1C(=O)OCC,1.4µM*,28µM*,2.5µM*,-18%,-22%
Cc1nc2cc(NC(=O)Nc3nccs3)ccc2n1C,?,-13%,10µM*,-1%,?
O=C(O)c1ccc(/C=N\N=C2c3ccccc3-c3ccccc32)cc1,·,-3%[13.5 µM],·,·,·
Cn1c2ccccc2c2nnc(NN)nc21,-13%,·,0%,-20%,?
Cc1cc2cc(C(c3nnnn3Cc3ccccc3)N3CCc4ccccc43)c(=O)[nH]c2cc1C (stereo not given),-11%,?,9%,-6%,35µM*
CCCCCOc1ccc2oc(=O)c3c(c2c1)CCCN3C(=O)CN1CCCC(C(=O)OCC)C1 (stereo not given),?,25µM*,?,0%,?
CC(=O)O[C@]1(C(C)=O)CC[C@@H]2[C@@H]3C=C(Cl)C4=CC(=O)[C@H]5C[C@@H]5[C@]4(C)[C@H]3CC[C@]21C,-22%[16.9 µM],5%[20.9 µM],-9%[17 µM],·,10%
O=C(N/N=C1\C(=O)c2cccc3cccc1c23)c1ccc(O)cc1,0.071µM*,10µM*,0.32µM*,-19%,-12%
c1ccc(CN2CC[C@@H](CNc3ncnc4ccccc34)C2)cc1,·,9%[13.5 µM],·,·,·
COCCNC(=O)Cn1c(=O)n(CCCC(=O)NCc2ccc3c(c2)OCO3)c(=O)c2sccc21,-44%,·,11%,27µM*,9%
SMILES,RORgamma inh,ALDH1A1 inh,Gal4-VP16 FLuc,PLK1 PBD inh,Sfp PPTase inh
CCC(=O)Nc1ccccc1C(=O)OCC(=O)c1ccccc1,10µM*,6%,-26%,1%,-3%
CC(C)c1ccc(NC(=S)NNC(=O)c2cccs2)cc1,?,20µM*,-15%,-16%,8%
COc1ccc(S(=O)(=O)NCCSCc2ccco2)cc1OC,-3%,?,17%,-4%,28µM*
CC(C)OC(=O)c1ccc(NC(=S)NC(=O)c2cncc(Br)c2)cc1,2.2µM*,·,2.8µM*,-11%,-4%
CCc1ccc(N2CC(C(=O)Nc3cccc(S(=O)(=O)N4CCCC4)c3)CC2=O)cc1 (stereo not given),·,·,·,-7%,·
N#Cc1nc(COc2ccccc2)oc1N1CCC(Cc2ccccc2)CC1,21%,-2%,1%,-3%,-25%
CC(CNC(=O)c1cncc(O)c1)NC(=O)c1cncc(O)c1 (stereo not given),0%,?,-1%,-6%,79µM*
CC(C)CCN(C(=S)NC(=O)C1CCCCC1)c1c(N)n(Cc2ccccc2)c(=O)[nH]c1=O,-5%,25µM*,3%,?,-2%
Nc1nonc1C(=O)NC(c1ccccc1)c1ccccc1,?,14µM*,4%,0%,10%
Cc1ccc(S(=O)(=O)NCCCC(=O)C=[N+]=[N-])cc1,?,13µM*,0%,-10%,9%
O=C1c2cccc3cccc(c23)C(=O)N1CCN1CCN(CC(O)COc2ccc3ccccc3c2)CC1 (stereo not given),?,-14%,11µM*,-5%,25µM*
CC1NC(=O)COC1c1ccccc1 (stereo not given),·,·,·,-14%,·
NS(=O)(=O)c1ccc(NC(=S)NC(=O)c2ccc3c(c2)OCO3)cc1,?,?,?,-16%,-7%
COc1cc(C(=O)N/C(=C\c2cn(C)c3ccccc23)C(=O)NCCCN2CCOCC2)cc(OC)c1OC,1%,·,2%,17µM*,-1%
COc1ccc(CN(Cc2cc3cccc(C)c3[nH]c2=O)C(=O)N(C)C)cc1,1%,-6%,2%,-5%,14%
Cc1ccc(-c2cn3cccc(C)c3n2)cc1,11µM*,?,-44%,-28%,-15%
COCC(C)n1c(SCC(=O)N2CCCCC2)nc2ccccc2c1=O (stereo not given),14%,?,3%,24µM*,1%
CCN(CC)CCOc1ccc2c(c1)C(=NO)c1cc(OCCN(CC)CC)ccc1-2,-23%,0%,-17%,-7%,4%
O=[N+]([O-])c1cc([N+](=O)[O-])c(Oc2cccc(Cl)c2Cl)cc1NN1CCCCC1,27%,·,7%,-14%,1%
CNc1nc(-c2ccccc2C(F)(F)F)nc2ccccc12,-9%,3%,-9%,·,12%
CC1(C(=O)NS(=O)(=O)c2ccc(Cl)cc2)CCN1C(=O)Cc1ccsc1 (stereo not given),·,·,·,1%,·
CN(C)c1nc(-c2cccc(NS(C)(=O)=O)c2)nc2ccccc12,44%,-2%,4%,·,-21%
COc1ccccc1C#Cc1cnc2c(c1)C(=O)N([C@H](C)CO)C[C@@H](C)[C@@H](CN(C)C(=O)c1ccc3c(c1)OCO3)O2,·,·,·,-15%,·
COc1ccccc1C(=O)NC(=O)COC(=O)c1nc(Cl)ccc1Cl,·,·,·,-16%,·
c1ccc2oc(-c3ccn[nH]3)cc2c1,-34%,·,-16%,-7%,-9%
Cc1ccc(-c2csc3nc4ccc(C(=O)NCCO)cc4c(=O)n23)cc1,1%,·,-5%,-1%,-1%
